Screening results deposited in PubChem BioAssay by several laboratories.
CSC inhib: blocks cancer stem cells; cancer stem cell-like cells viability, luminescence; inhibition, % at 7.5 µM; actives 1.1% (n = 300,000); AID 2717; in the data active means inhibition above about 75%; tested in HMLE shEcad cells
Shn3 3UTR inh: reduces Shn3 3'UTR luciferase signal in osteoblasts. inhibition, % at 12.5 µM. actives 0.52% (n = 360,000). Clone20 osteoblast Shn3 3'UTR firefly luciferase, 24 h. AID 588674;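 active means mean inhibition of at least 75% with every replicate also reaching 75%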
Gli-Sufu antag: antagonists of Gli-Sufu signaling | inhibition, % at 5 µM | AID 588413 | Sufu-KO-LIGHT fibroblasts, Gli luciferase reporter luminescence | actives 0.74% (n = 340,000);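 active means inhibition above about 55%, limit read from the data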
Beta apoptosis: blocks beta cell apoptosis; INS-1E cytokine-induced death, ATP luminescence, 48 h; percent of positive-control rescue, neutral wells zero; protection from apoptosis, % (concentration not given with the values); actives 0.8% (n = 300,000); AID 435005;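 active means Every replicate reaches about 75%, or at least half do and their mean reaches it too, limit read from the data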;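 further: higher means more ATP so stronger rescue from cytokine killing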
Mdm2-MdmX inh: inhibitors of human Mdm2/MdmX interaction. O15151+Q00987. SaOS-2 split-luciferase Mdm2/MdmX complementation, luminescence. inhibition, % at 8 µM. actives 3% (n = 330,000). AID 485346;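 active means inhibition of at least 50% at 8 µM in the primary screen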
PAX8 inh HTS: inhibitors of PAX8 transcriptional activity in RMG-I cells. AID 652154. actives 1.2% (n = 360,000). RMG-I TPO-luciferase reporter, SteadyGlo, 24 h. inhibition, % at 12.6 µM;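 active means mean replicate inhibition at least 60% with every replicate also reaching 60%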;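 further: luciferase light reporting Pax8 driven TPO promoter activity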
Gli antag conf: Gli-SUFU antagonism confirmation, single concentration; shares compounds with Gli-Sufu antag; Sufu-KO-LIGHT cells, Gli luciferase reporter, luminescence; inhibition, % at 5 µM; actives 40% (n = 2,500);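 active means mean inhibition at 5 µM reaching about 45%, limit read from the data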
SufuKO cytotox: cytotoxicity counter-screen for Gli-SUFU antagonists | shares compounds with Gli-Sufu antag | Sufu-KO-LIGHT cells cytotoxicity, ATP luminescence | cytotoxicity, % at 5 µM | actives 32% (n = 2,500) | AID 651994;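 active means mean cytotoxicity at 5 µM above about 25%, limit read from the data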;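 further: cells exposed to compound overnight for roughly 16 to 18 hours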
Wnt3a counter: inhibits Wnt3a reporter, counter-screen for Gli-SUFU antagonists. inhibition, % at 6.25 µM. Wnt-LIGHT cells, Wnt3a-driven luciferase reporter, luminescence. shares compounds with Gli-Sufu antag. actives 20% (n = 2,500). AID 651995;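 active means mean inhibition above about 25%, limit read from the data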
Each line names hits and unclear results; the compound was inactive in the other large screens (follow-up assays come after a bar, where shown). This is a sample that favours compounds with a hit; in the whole collection about 4% have one here.

Cc1nnc(N2CCC(C(=O)N3CCCCC3)CC2)c2nn(-c3ccc(Cl)cc3)c(C)c12	none (no result: PAX8 inh HTS)
C[C@@H]1CN([C@@H](C)CO)C(=O)c2cc(C#Cc3cccnc3)cnc2O[C@H]1CN(C)C(=O)CN(C)C	none (no result: CSC inhib, Shn3 3UTR inh, Gli-Sufu antag, Beta apoptosis, Mdm2-MdmX inh)
CC(C)Oc1ccc(CCNC(=O)C2CCC(=O)N(Cc3cccc(F)c3)C2)cc1 (stereo not drawn)	Gli-Sufu antag 57 | Gli antag conf inactive | SufuKO cytotox inactive | Wnt3a counter inactive
CN(C)CCCNC(=O)C[C@H]1CC[C@@H]2[C@@H](COc3ccc(NC(=O)c4cccc(F)c4)cc3C(=O)N2C)O1	none (no result: CSC inhib, Shn3 3UTR inh, Gli-Sufu antag, Beta apoptosis, Mdm2-MdmX inh)
O=C(N[C@H]1C/C=C\C[C@@H](CC(=O)N(CCO)Cc2ccccc2)C(=O)N[C@H](Cc2c[nH]c3ccccc23)COC1=O)OCC1c2ccccc2-c2ccccc21	none | Gli antag conf 52 | SufuKO cytotox inactive | Wnt3a counter inactive
O=C(O)/C=C\c1cc2c(cc1[N+](=O)[O-])OCO2	none
CCN(Cc1ccc(NC(C)=O)cc1)CC1CCCN(CCc2cccc(OC)c2)C1 (stereo not drawn)	Gli-Sufu antag 61 | Gli antag conf inactive | SufuKO cytotox inactive | Wnt3a counter 50
N#C[C@@H]1[C@H](c2ccc(C3=CCCCC3)cc2)[C@H](CO)N1C(=O)CN1CCOCC1	none (no result: CSC inhib, Shn3 3UTR inh, Gli-Sufu antag, Beta apoptosis, Mdm2-MdmX inh)
COc1ccc(-c2ccc([C@@H]3[C@H]4CN(Cc5ccc(F)cc5)CC(=O)N4[C@H]3CO)cc2)cc1	none (no result: CSC inhib, Shn3 3UTR inh, Gli-Sufu antag, Beta apoptosis, Mdm2-MdmX inh)
C[C@H](CO)N1C[C@H](C)[C@H](CN(C)S(=O)(=O)c2ccc(F)cc2)Oc2ccc(NS(=O)(=O)c3ccc(Cl)cc3)cc2C1=O	none (no result: CSC inhib, Shn3 3UTR inh, Gli-Sufu antag, Beta apoptosis, Mdm2-MdmX inh)
O=C(CCl)Nc1ccc(N=Nc2ccccc2)cc1	none (no result: CSC inhib, Beta apoptosis, Mdm2-MdmX inh)
O=C(N[C@@H]1CC[C@H](CCn2cc(C3(O)CCCC3)nn2)O[C@H]1CO)C1CCCC1	none (no result: CSC inhib, Shn3 3UTR inh, Gli-Sufu antag, Beta apoptosis, Mdm2-MdmX inh)
O=C(N[C@@H]1C/C=C\C[C@H](CC(=O)N(CCO)Cc2ccccc2)C(=O)N[C@@H](Cc2c[nH]c3ccccc23)COC1=O)OCC1c2ccccc2-c2ccccc21	none | Gli antag conf 57 | SufuKO cytotox inactive | Wnt3a counter inactive
Nc1nonc1-c1nc2ccccc2n1CC(=O)NC1CCCC1	none (no result: PAX8 inh HTS)
NC(=S)NNC(=O)c1cccc(Cl)c1	none
CCOC(=O)C1=C(c2ccccc2)O/C(=C(\C(=O)OC)C(F)(F)F)S1	none (no result: PAX8 inh HTS)
O=C(Cc1cccc2ccccc12)NC(NC(=S)Nc1ccccc1Cl)C(Cl)(Cl)Cl (stereo not drawn)	none
CCOc1ccc(NS(=O)(=O)c2ccc(C(=O)N3CCCCC3)cc2)cc1	Gli-Sufu antag 55 | Gli antag conf inactive | SufuKO cytotox 29 | Wnt3a counter inactive
CNC(=O)C1=C[C@H](c2csc3ccccc23)C[C@H](OCc2ccc(CO)cc2)O1	none (no result: CSC inhib, Shn3 3UTR inh, Gli-Sufu antag, Beta apoptosis, Mdm2-MdmX inh)
Cc1noc(C)c1S(=O)(=O)N(C)C[C@@H]1Oc2ccc(NC(=O)NC3CCCCC3)cc2CC(=O)N([C@H](C)CO)C[C@H]1C	none (no result: CSC inhib, Shn3 3UTR inh, Gli-Sufu antag, Beta apoptosis, Mdm2-MdmX inh)
CCCCc1ccc(N=N/C(C(=O)Nc2cc(OC)c(NC(C)=O)cc2OC)=C(/C)O)cc1	Gli-Sufu antag 64 | Gli antag conf inactive | SufuKO cytotox inactive | Wnt3a counter inactive
O=C(C[C@H]1CC[C@@H]2[C@H](COC[C@@H](O)CN2Cc2cccc(C(F)(F)F)c2)O1)NCc1ccncc1	none (no result: CSC inhib, Shn3 3UTR inh, Gli-Sufu antag, Beta apoptosis, Mdm2-MdmX inh)
O=C(CSCCc1ccccn1)Nc1ccccn1	Gli-Sufu antag 96 (no result: PAX8 inh HTS) | Gli antag conf inactive | SufuKO cytotox inactive | Wnt3a counter inactive
Cc1cc(NC(=O)CSc2nc3cc(Cl)ccc3o2)no1	none (no result: CSC inhib)
CCOc1ccc(Br)cc1CC(=O)O	none (no result: Beta apoptosis, PAX8 inh HTS)
NC(=O)COc1ncnc2scc(-c3ccc(F)cc3)c12	none | Gli antag conf inactive | SufuKO cytotox inactive | Wnt3a counter inactive
C=CCNC(=O)c1ccccc1NC(=O)C1CCN(S(=O)(=O)c2ccc(SC)cc2)CC1	Gli-Sufu antag 66 | Gli antag conf inactive | SufuKO cytotox inactive | Wnt3a counter inactive
